Source: a collection of fitness landscapes (doi:10.1016/j.celrep.2020.107928)
Whole data set: some 81,000 sequences, median “one-hybrid fitness for binding NBS DNA” near -0.1, cut for the highest 2% near 0.36. This is one part of a sample in which the highest values are shown more often than they occur.

B1: Caulobacter ParB omega fusion; a variant is named by its letters at X, in order, B8GW30 (parent)
chain: MESVVVGEPGMSEGRRGLGRGLSALLGEVDAAPAQAPGEQLGGSREAPIEILQRNPDQPRRTFREEDLEDLSNSIREKGVLQPILVRPSPDTAGEYQIVAGERAWRAAQRAGLKTVPIMVRELDDLAVLEIGIIENVQRADLNVLEEALSYKVLMEKFERTQENIAQTIGKSXSHVANXMRLLXLPDEVQSYLVSGELTAXHARAIAAAADPVALAKQIIEGGLSVRETEALARKAPNLSAGKSKGGRPPRVKDTDTQALESDLSSVLGLDVSIDHRGSTGTLTITYATLEQLDDLCNRLTRGI

Variants of: B1
Assay: one-hybrid fitness for binding NBS DNA (the Noc-binding site; scaled: cognate 1, non-cognate 0); higher = stronger binding
Details: with NBS DNA site
Procedure, shortened: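 Fitness is the rescaled log change in variant-to-wild-type read ratio, measured by Illumina sequencing of plasmids before and after bacterial one-hybrid selection. The scale puts cognate at 1 and non-cognate at 0. Selection of Caulobacter ParB libraries, four specificity codons randomised, took place in E. coli USO with a HIS3 reporter, site 19 bp from the promoter, over 48 hours at 37°C on M9-minus-histidine with 0.1 mM IPTG and 5 mM 3-AT.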

Variant | one-hybrid fitness for binding NBS DNA
TTVS | ≤ 0.2
YHRS | ≤ 0.2
YKRY | ≤ 0.2
IDDD | ≤ 0.2
SRTS | ≤ 0.2
TNTI | ≤ 0.2
CWVC | ≤ 0.2
RTKL | ≤ 0.2
CLGT | ≤ 0.2
QPYA | ≤ 0.2
QRYA | 0.588
QREA | 0.288
RATL | ≤ 0.2
AQRI | ≤ 0.2
VVMC | ≤ 0.2
QSSK | ≤ 0.2
QRPK | ≤ 0.2
QRSK | 0.396
QRWK | 0.239
QSHK | ≤ 0.2
QCHK | ≤ 0.2
QRHK | 0.432
QSCK | ≤ 0.2
QRRK | 0.747
QCSK | ≤ 0.2

Variant | one-hybrid fitness for binding NBS DNA
QRCK | 0.388
QCCK | ≤ 0.2
YTTG | ≤ 0.2
PILC | ≤ 0.2
GPWT | ≤ 0.2
TTST | ≤ 0.2
PSAI | ≤ 0.2
LWNA | ≤ 0.2
HNMG | 0.257
QRAK | 0.373
QRNK | 0.488
QCGK | ≤ 0.2
QRGK | 0.445
QCAK | ≤ 0.2
QCNK | ≤ 0.2
QRYK | 0.381
QSGK | ≤ 0.2
QRDK | ≤ 0.2
QRIK | 0.213
QREK | ≤ 0.2
QRFK | 0.295
TYVS | ≤ 0.2
MKIS | ≤ 0.2
KICD | ≤ 0.2
FCSG | ≤ 0.2

Variant | one-hybrid fitness for binding NBS DNA
FRQA | ≤ 0.2
QRQK | 0.365
QCQK | ≤ 0.2
QSQK | ≤ 0.2
QCRT | 0.857
QSRT | 0.723
GPRT | 0.369
QPRT | ≤ 0.2
QCYT | 0.503
QSYT | 0.347
GCRT | ≤ 0.2
QPYT | ≤ 0.2
QNRT | 0.292
QNYT | ≤ 0.2
GPYT | ≤ 0.2
VDRR | ≤ 0.2
QPAL | ≤ 0.2
PSKA | ≤ 0.2
SGLS | ≤ 0.2
RPAY | ≤ 0.2
SNWT | ≤ 0.2
PAIL | ≤ 0.2
HYHS | ≤ 0.2
FRPV | ≤ 0.2
PPFR | ≤ 0.2

Variant | one-hybrid fitness for binding NBS DNA
QHYT | 0.359
QIRT | 0.608
QHRT | 0.681
QIPT | ≤ 0.2
QHLT | 0.337
QALT | 0.352
QLRT | 0.668
QART | 0.716
QLLT | 0.33
QLYT | 0.355
QIYT | 0.335
QAYT | 0.322
ALLT | ≤ 0.2
QWRW | ≤ 0.2
HELN | ≤ 0.2
VNET | ≤ 0.2
TDND | ≤ 0.2
QYNF | ≤ 0.2
HKPS | ≤ 0.2
SLTE | ≤ 0.2
AVAW | ≤ 0.2
QTVR | 0.558
QTKR | 1.15
DTKR | 0.321
NTKR | 0.255

Variant | one-hybrid fitness for binding NBS DNA
VQPA | ≤ 0.2
YAHE | ≤ 0.2
QHYS | 0.324
QHRP | 0.201
QHYH | ≤ 0.2
QHRS | 0.627
QHRH | 0.494
QHRD | 0.234
SNPD | ≤ 0.2
YDCG | ≤ 0.2
IGGI | ≤ 0.2
EAAG | ≤ 0.2
QLER | 0.266
QLPR | 0.232
QLSP | ≤ 0.2
QLFR | 0.329
QLAP | ≤ 0.2
QLRD | ≤ 0.2
QLSN | ≤ 0.2
QLIR | 0.294
QLYR | 0.425
QLRR | 0.943
QLAR | 0.478
QLSR | 0.464
CSWC | ≤ 0.2

Variant | one-hybrid fitness for binding NBS DNA
YYPG | ≤ 0.2
WYCF | ≤ 0.2
HGNS | ≤ 0.2
FIMG | ≤ 0.2
PPDN | ≤ 0.2
GYQT | ≤ 0.2
DTTS | ≤ 0.2
TWKT | ≤ 0.2
SACG | ≤ 0.2
QLHH | ≤ 0.2
QLQR | 0.483
QLLS | ≤ 0.2
QLHP | ≤ 0.2
QLQH | ≤ 0.2
QLCD | ≤ 0.2
QLCR | 0.468
QLLP | ≤ 0.2
QLCP | ≤ 0.2
QLLR | 0.415
QLHR | 0.519
QLQD | ≤ 0.2
LLRD | ≤ 0.2
RCWE | ≤ 0.2
ILMW | ≤ 0.2
QNKK | ≤ 0.2

Variant | one-hybrid fitness for binding NBS DNA
WACV | ≤ 0.2
ARFF | ≤ 0.2
YTQC | ≤ 0.2
KEGR | ≤ 0.2
VEDR | ≤ 0.2
QLGD | ≤ 0.2
QLGR | 0.496
QLGN | ≤ 0.2
NTCV | ≤ 0.2
LCVN | ≤ 0.2
QTHC | 0.248
QIHT | 0.425
QLHG | ≤ 0.2
QTHG | 0.234
QCHT | 0.551
QIHK | ≤ 0.2
QIHN | ≤ 0.2
QTHT | 0.648
QLHT | 0.393
QFHT | ≤ 0.2
QPHT | ≤ 0.2
NTKL | ≤ 0.2
YMTV | ≤ 0.2
HSGS | ≤ 0.2
THQS | ≤ 0.2

Variant | one-hybrid fitness for binding NBS DNA
HCNT | ≤ 0.2
MGAT | ≤ 0.2
QWHT | ≤ 0.2
QHHY | ≤ 0.2
QHHK | ≤ 0.2
QAHF | ≤ 0.2
QAHT | 0.414
QAHC | ≤ 0.2
QNHT | ≤ 0.2
QSHT | 0.429
QHHT | 0.419
PYTI | ≤ 0.2
TEKH | ≤ 0.2
AHRE | ≤ 0.2
QKNF | ≤ 0.2
QKNC | 0.201
QKDR | 0.425
QKDF | ≤ 0.2
QKNR | 0.747
SPCS | ≤ 0.2
